For 54 sequences, binding signal results are on record in PMC7819943, “Rice protein-binding microarrays: a tool to detect cis-acting elements near promoter regions in rice”.

In all, about 68,000 sequences were measured (“fluorescence intensity (a.u.)”: median about 9,100, highest 2% from about 16,000 on). The entries come from a sample that favours the highest values as a whole.

Chain of OsWRKY34 (Q0JBA9 entry or part of it): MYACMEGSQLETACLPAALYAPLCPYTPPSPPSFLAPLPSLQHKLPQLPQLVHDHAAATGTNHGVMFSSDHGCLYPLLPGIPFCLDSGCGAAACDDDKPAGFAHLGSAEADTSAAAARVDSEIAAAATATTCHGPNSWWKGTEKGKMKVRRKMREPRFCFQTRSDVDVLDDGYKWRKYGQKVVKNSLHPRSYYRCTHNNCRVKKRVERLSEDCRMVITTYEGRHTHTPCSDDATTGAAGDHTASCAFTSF

This test addresses OsWRKY34 (Oryza sativa, UniProt Q0JBA9 1-250). Briefly: protein-binding microarray (RPBM); PBS, 2% BSA, 51.3 ng/ul salmon testes DNA, 50 uM zinc acetate, 200 nM TF, 25 C, 1 h; high values mean tight binding. To be noted: protein: recombinant; tags: N-terminal polyhistidine and DsRed monomer fusion (pET32a); label: CyDye5-dUTP incorporated in the synthesized complementary strand; 3' TTTTT single-stranded linker to array surface; dsDNA, one strand shown. Put shortly:
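Binding signal is defined as the fluorescence intensity of each feature in arbitrary units, read on an Axon 4000B scanner. Transcription factors with N-terminal polyhistidine and DsRed fusions came from E. coli BL21-CodonPlus and were purified on Ni–NTA. They were incubated at 200 nM for 1 h at 25 °C on a custom Agilent array that had been made double-stranded with Cy5-dUTP, with 50 µM zinc acetate present, and the array was washed.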
Take “GCCAAACGCGCCAGATCCGCGCCTCCTCCACTCACACGCGCGGAGTCACCTAGTGCAG”: the binding signal was 8910 fluorescence intensity (a.u.).
The same measure for “TGCTGTCGTATACTAGAAGCTGATGCTTTTCTTGCTTAGTCGGAGTCACCTAGTGCAG”: 8940 fluorescence intensity (a.u.); for “GCTCCTCGTCGCCACCGATCCCCGCCGCCGGCTTGCCTCACGGAGTCACCTAGTGCAG”: 9340 fluorescence intensity (a.u.).
The result for “CGCCCCTCCCCTTTGGCGCCGCCGCGCCTGCGTTGACCCTCGGAGTCACCTAGTGCAG” reads 8230 fluorescence intensity (a.u.); that for “TTTTGCTACAGTGCTCGGATATATCTGGGACGTCCATTTTCGGAGTCACCTAGTGCAG”, 10200 fluorescence intensity (a.u.).
With “AACAGGCATGGTTTCCTTCGTCGTTTCTACTAGCAGTTGCCGGAGTCACCTAGTGCAG”, the binding signal was 11900 fluorescence intensity (a.u.).
Consider “TTCTGGATCTTGACTCTTGACCAGTTCATCCACACGTGTGCGGAGTCACCTAGTGCAG”, for which the binding signal is 8540 fluorescence intensity (a.u.).
As for “CGCAATCCACTTTCTCTCGCCAAGTCGTCGTCCATCCGATCGGAGTCACCTAGTGCAG”, the binding signal was 9020 fluorescence intensity (a.u.).
The result for “AACCGAAATCACTTTGGCAGCATGTTTTCCTCTGTAACCACGGAGTCACCTAGTGCAG” reads 9350 fluorescence intensity (a.u.).
With “AATCACCATCATCGCTGTTTGGGAGGGTCTGCCTGGCTTACGGAGTCACCTAGTGCAG”, the binding signal was 13100 fluorescence intensity (a.u.).
Take “CGGCTAGGGTTTGTTTTTCTTTTCTTTTTTTCCTTTTCTTCGGAGTCACCTAGTGCAG”: the binding signal is 14300 fluorescence intensity (a.u.).
The same measure for “TCATACATGTGATCACTCACTCACTCTCACACACACTCTCCGGAGTCACCTAGTGCAG”: 10100 fluorescence intensity (a.u.).
For “ATGTTTGACGCTGTTGACTTTTTTAAACATATTTGACTCTCGGAGTCACCTAGTGCAG”, the binding signal is 21500 fluorescence intensity (a.u.).
Regarding “GTGGGGATTGGGTAGGAGAAGGAGTGGGGAATTAGGTTAGCGGAGTCACCTAGTGCAG”, the binding signal was 12200 fluorescence intensity (a.u.).
The result for “GCTACTATCAAGTCATAAGCTTACTACCAAGTTATAGCACCGGAGTCACCTAGTGCAG” reads 8320 fluorescence intensity (a.u.); that for “ACTCCATCAATTTTTCATTATGTCTGTGTTTGTCCTGACTCGGAGTCACCTAGTGCAG”, 14900 fluorescence intensity (a.u.); that for “CTATCGATATAATCTCTAAGTGAGTTTTTTGTATTTTTTTCGGAGTCACCTAGTGCAG”, 8020 fluorescence intensity (a.u.).
With “ACAATTAACACACGTAAACACTATCTGCTATTGTAAAAAACGGAGTCACCTAGTGCAG”, the binding signal was 8460 fluorescence intensity (a.u.).
With “TTTGTGGGTGGTTTTGGGCTAAAGATTCCGTTTCTTTCGACGGAGTCACCTAGTGCAG”, the binding signal is 9250 fluorescence intensity (a.u.).
The result for “TCCTCTTGCAAAAAAAACACACACACACACGCACACAACTCGGAGTCACCTAGTGCAG” reads 10200 fluorescence intensity (a.u.); that for “GGCTTCCCGTTGCGCGCGCGTCCCATCCTCGCCGGCGCTTCGGAGTCACCTAGTGCAG”, 8470 fluorescence intensity (a.u.).
For the sequence “CTCGTTGTCGTGCTGCTTGTAATTCATCTAGTTTGTCTACCGGAGTCACCTAGTGCAG”, the binding signal is 10000 fluorescence intensity (a.u.).
“CATTTGACTTTTTTCTAGTCAAAGTTATTTATATTTAATTCGGAGTCACCTAGTGCAG”: the binding signal is 14100 fluorescence intensity (a.u.).
Consider “TGCTGCTGGTTACTTGTATTAATACATTATAGAAAATGAGCGGAGTCACCTAGTGCAG”, for which the binding signal was 8070 fluorescence intensity (a.u.).
“TATATATATATATATATATATATATATATGTGTGTGTGTGCGGAGTCACCTAGTGCAG”: the binding signal is 13700 fluorescence intensity (a.u.).
Regarding “GAGCTTTGCGCTGGGTGGGCTTGCATTTTTGGGTCTACCGCGGAGTCACCTAGTGCAG”, the binding signal was 21500 fluorescence intensity (a.u.).
Regarding “ATCGCCATATAGGCGCCACGTGGAACGAAGACTCGGTCAACGGAGTCACCTAGTGCAG”, the binding signal is 9350 fluorescence intensity (a.u.).
“GTATGACGCCGTTGACTTTTTGGCCAACGTTTGACCATTCCGGAGTCACCTAGTGCAG”: the binding signal was 41500 fluorescence intensity (a.u.).
Consider “AGGGTTTGGTTGATTTTCGGATTTGGTTTGGTTTTGACGACGGAGTCACCTAGTGCAG”, for which the binding signal was 13300 fluorescence intensity (a.u.).
On to “GCTTTGGTCGGTTGGGGTGGGCTGGATGCGCCTCCGCGCTCGGAGTCACCTAGTGCAG”, for which the binding signal is 17800 fluorescence intensity (a.u.).
On to “GTCGTTGACTTTTTAACCACAACGTTTGACCATTCGTCTTCGGAGTCACCTAGTGCAG”, for which the binding signal was 21800 fluorescence intensity (a.u.).
The same measure for “TATTTACTTTATTTCCTCCATTTATGTCGTTTTAGTTTTGCGGAGTCACCTAGTGCAG”: 9590 fluorescence intensity (a.u.).
For the sequence “GTTAGTGTGTGGTTTGTTGCGTGCAGTCAGGTGCACTCGGCGGAGTCACCTAGTGCAG”, the binding signal is 11000 fluorescence intensity (a.u.).
With “TATATATATATATATATATAGATTTATTGACATCTATATGCGGAGTCACCTAGTGCAG”, the binding signal is 9230 fluorescence intensity (a.u.).
Consider “TCCTCTTTTTGCTGGCTTTCTGTTGACTGTTATTTTATTTCGGAGTCACCTAGTGCAG”, for which the binding signal is 17100 fluorescence intensity (a.u.).
As for “ACCTTGGACAACTGACTTCTCTACAGACATTAACCTTTTTCGGAGTCACCTAGTGCAG”, the binding signal was 8730 fluorescence intensity (a.u.).
Regarding “CATGGGAATTTTGGTGGGATGGGGATGGAGAATTGAGCAACGGAGTCACCTAGTGCAG”, the binding signal was 8700 fluorescence intensity (a.u.).
In the case of “CTACTATCATATTTTTTAATAGATGACTCCGTTGACTTTTCGGAGTCACCTAGTGCAG”, the binding signal is 16800 fluorescence intensity (a.u.).
For the sequence “TCTACTTTTCTCCACTCTTTTGCTATAGGGGCTGGGGTGGCGGAGTCACCTAGTGCAG”, the binding signal was 14200 fluorescence intensity (a.u.).
The same measure for “GAAGAGCCGGCTCGTTCCTCTCCTTCCCGTTCACATTTCACGGAGTCACCTAGTGCAG”: 8260 fluorescence intensity (a.u.); for “GAATTATTAGGGAGAAAGGAGTTGCAGGGTGGGGATTGTTCGGAGTCACCTAGTGCAG”: 8330 fluorescence intensity (a.u.); for “TTCGAAATGTTTAACGCCGTTGACTTTTTATCATATGTTTCGGAGTCACCTAGTGCAG”: 35500 fluorescence intensity (a.u.).
As for “ATCACACGCTGCACCTCTCCCGCGCCCACCAGTCCACTCACGGAGTCACCTAGTGCAG”, the binding signal is 18500 fluorescence intensity (a.u.).
Consider “GTAAATTATGTATGACGCGGTTGACTTTTTATTAACGTTTCGGAGTCACCTAGTGCAG”, for which the binding signal is 16800 fluorescence intensity (a.u.).
For the sequence “CAATCTCTCTCTCTCTCTCTCTCGCTGCTGCTGCTCCTTCCGGAGTCACCTAGTGCAG”, the binding signal was 9770 fluorescence intensity (a.u.).
“TGTTTATCTATTTTGTGTTGGTATTATTATTTCTTGTATACGGAGTCACCTAGTGCAG”: the binding signal is 8850 fluorescence intensity (a.u.).
As for “TTGTGAGTGTGTATGTGTTTATGGTGTGTAATTTTTTTTACGGAGTCACCTAGTGCAG”, the binding signal was 9320 fluorescence intensity (a.u.).
Regarding “ACTCCACTTAGGCTGCATTCGTTCTAGATACATTGAGTTACGGAGTCACCTAGTGCAG”, the binding signal is 9970 fluorescence intensity (a.u.).
Consider “GCCAAGGCCTTACTGCTGCTTCTGTTTCTTGCCACCAATGCGGAGTCACCTAGTGCAG”, for which the binding signal is 9650 fluorescence intensity (a.u.).
In the case of “GTTATGTTAGGTCTGGTTTTTTGGCTGTAGCAGCAGCAGTCGGAGTCACCTAGTGCAG”, the binding signal was 8510 fluorescence intensity (a.u.).
For the sequence “CGCCGTTGACTTTTTTAAATATGTTTGACCGTTCGTCTTACGGAGTCACCTAGTGCAG”, the binding signal was 39400 fluorescence intensity (a.u.).
On to “CGAGGGAGAGGGGAGAGGGGAGTGCGGCGGGTGAGGCGGGCGGAGTCACCTAGTGCAG”, for which the binding signal was 9650 fluorescence intensity (a.u.).
With “CTTGGCTTGGTTTGGTTTGGTGTTTGATCACGCGGTGGTGCGGAGTCACCTAGTGCAG”, the binding signal was 20800 fluorescence intensity (a.u.).
The result for “ATTTTACCAGTCTTGGAGATTTTAATCTTGTATAGTTTTCCGGAGTCACCTAGTGCAG” reads 9110 fluorescence intensity (a.u.).
